Shown are actives, neighbours in structure and some others; about 3.5% of the full set was active somewhere.
TEAD-YAP inh: TEAD-YAP interaction inhibition; HEK-TIYL cells, TEAD-Gal4/YAP UAS-luciferase luminescence; inhibition, % at 9.12 µM; hit rate 1.4% among 640,000; AID 1259422; in the data active = inhibition above about 32%;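 also: 0% = median of test compound wells and 100% = reference inhibitor wells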
MITF inh: blocks human microphthalmia-associated transcription factor | O75030 | AlphaScreen MITF homodimerization, bead proximity signal | inhibition, % at 2.6 µM | hit rate 0.91% among 650,000; in the data active = inhibition above about 50%;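 also: 0% = vehicle wells with protein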
FBW7 act: human FBW7 E3 ligase activation, primary screen; normalized activity (activation), % at 26.1 µM; AID 1259310; hit rate 0.13% among 650,000; AlphaScreen FBW7–phospho-cyclin E peptide binding, activator screen; in the data active = normalized activity above about 1.9%;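 also: purified mutant Fbw7 with reduced substrate affinity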
Target sequence (Q969H0 whole entry, looked up): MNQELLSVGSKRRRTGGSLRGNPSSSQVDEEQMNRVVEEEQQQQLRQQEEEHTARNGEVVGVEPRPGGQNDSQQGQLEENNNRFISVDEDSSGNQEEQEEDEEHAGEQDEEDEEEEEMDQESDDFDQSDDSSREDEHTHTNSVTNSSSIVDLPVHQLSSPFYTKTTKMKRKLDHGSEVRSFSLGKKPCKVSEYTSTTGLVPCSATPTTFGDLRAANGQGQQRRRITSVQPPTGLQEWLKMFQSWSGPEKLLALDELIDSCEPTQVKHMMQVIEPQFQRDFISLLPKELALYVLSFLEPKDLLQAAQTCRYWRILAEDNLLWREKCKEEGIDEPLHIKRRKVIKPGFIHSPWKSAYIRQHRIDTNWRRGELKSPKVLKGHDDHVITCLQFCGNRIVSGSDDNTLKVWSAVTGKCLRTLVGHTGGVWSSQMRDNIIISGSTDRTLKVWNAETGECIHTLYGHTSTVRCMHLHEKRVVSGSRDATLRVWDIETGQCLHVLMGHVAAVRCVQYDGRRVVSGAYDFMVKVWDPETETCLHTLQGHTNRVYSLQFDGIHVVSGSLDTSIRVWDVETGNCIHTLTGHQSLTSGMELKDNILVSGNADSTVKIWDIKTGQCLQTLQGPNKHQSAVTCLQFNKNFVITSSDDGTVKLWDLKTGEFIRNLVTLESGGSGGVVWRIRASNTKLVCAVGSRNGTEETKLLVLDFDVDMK
GPR151 ag: activates the human receptor GPR151; hit rate 1% among 650,000; PathHunter beta-arrestin GPR151 cells, luminescence; activation, % at 11.2 µM; Q8TDV0; in the data active = activation above about 4.9%;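 also: 0% = median of compound wells and 100% = cells with positive control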
An asterisk follows results filed as active.

SMILES	TEAD-YAP inh	MITF inh	FBW7 act	GPR151 ag
CC(C)[C@@H](CO)Nc1ccc2ncc(-c3cccc(Cl)c3)n2n1	5	-2	2.0*	0
COc1ccc(/C=C2\C=C(c3ccccc3)N(c3ccc(C)c(C)c3)C2=O)cc1Br	-13	0	0	0
NC(=O)c1ccc(-c2nc(NCCO)c3ncn(-c4ccccc4)c3n2)cc1	64*	-2	0	0
O=C(NC(=S)Nc1ccc2oc(-c3ccccc3)nc2c1)c1cncc(Br)c1	-3	4	0	0
COc1ccccc1C(=O)Nc1ccnn1C1CCN(Cc2cccc(C(C)=O)c2)CC1	-7	-3	0	1
N#Cc1c2ccc([N+](=O)[O-])cc2[n+]([O-])n1-c1ccccc1	-25	-3	0	1
O=NN(CCc1ccncc1)c1ccc(OCc2ccccc2)cc1	38*	1	0	0
CCOC(=O)c1c(C)[nH]c(-c2cn3ccccc3n2)c1C	-8	1	0	-1
CCOc1cc(/C=N/N=C(N)N)ccc1OCc1ccccc1	40*	6	0	1
O=C(COc1ccc(Br)cc1)Nc1ccccn1	62*	-7	0	0
Cc1ccc(-c2cn3c(n2)sc2cc(C(=O)N4CCC(C(N)=O)CC4)ccc23)cc1	-39	6	1	0
CCOc1ccc(S(=O)(=O)NCc2ccncc2)cc1C	55*	-2	0	0
COc1ccc(OC)c(C2=NOC(C(=O)NCc3ccccc3)C2)c1 (centres undefined)	16	16	0	1
Cc1ccc(-n2c(SCc3cc(=O)n4ccccc4n3)nc3[nH]ncc3c2=O)cc1Cl	33*	8	0	2
COC(=O)c1ccc(/C=C(\C(=O)C(=O)O)c2ccc3ccccc3n2)cc1	60*	11	0	-2
O=C(Nc1cnn(C23CC4CC(CC(C4)C2)C3)c1)c1cnn2cc(Br)cnc12	3	37	0	-1
Cc1noc(C)c1COC(=O)Cc1coc2cc3c(cc12)CCC3	2	-9	0	3
CN(C)c1ccc(/C=C2/C(=O)NC(=S)N(c3ccccc3)C2=O)cc1	1	-9	0	-1
CC(C)(C)C1CCc2c(sc(NC(=O)c3ccccc3)c2C(=O)O)C1 (centres undefined)	91*	9	0	1
CNC(=O)c1ccncc1Nc1cc(Nc2ccc3c(c2)CC(=O)N3)ncc1C(F)(F)F	-7	2	0	3
COc1ccc(OCC2c3cc(OC)c(OC)cc3CCN2C(=O)c2ccc([N+](=O)[O-])cc2)cc1 (centres undefined)	-11	-17	0	0
Cc1cc(C)n(-c2ccc(CCl)cc2)n1	13	-1	0	0
Nc1nc(SCC(=O)Nc2cccc([N+](=O)[O-])c2)sc1C(=O)Nc1nccs1	32*	5	0	-5
Cc1cc(Cl)ccc1N(CC(=O)NCc1ccc(Cl)cc1)S(C)(=O)=O	4	21	-1	-1
O=C(NCCCO)c1ccc2nc(-c3ccco3)c(-c3ccco3)nc2c1	10	83*	-1	0
SMILES	TEAD-YAP inh	MITF inh	FBW7 act	GPR151 ag
CCCNc1nc(-c2cccc(C(C)=O)c2)nc2c1ncn2C1CCCCC1	-15	-4	0	2
O=S(=O)(NCc1ccncc1)c1cccc(Cl)c1Cl	35*	17	0	-1
c1csc(-c2nc(NC3CC3)c3ncn(-c4ccsc4)c3n2)c1	34*	10	0	-2
Cc1oc(C(C)(C)C)cc1C(=O)Nc1cccc2ccccc12	13	-4	0	2
CCOc1ccc(-c2cn3c(CC(=O)N4CCCCC4CC)csc3n2)cc1 (centres undefined)	-9	11	0	0
COc1ccc(NC(=O)c2cc(S(=O)(=O)N3CCN(c4ccccn4)CC3)ccc2F)cc1	7	7	1.9*	3
CC1Cc2cc(-c3csc(NC(=O)Cc4cccs4)n3)ccc2N1S(C)(=O)=O (centres undefined)	57*	-2	0	-1
COCCCNC(=O)c1cc2c(=O)n3cccc(C)c3nc2n1C	56*	10	0	2
COCCC(=O)N1CCc2c([nH]c3ccccc23)C1c1cccc(C)n1 (centres undefined)	-2	0	0	0
COc1cc([N+](=O)[O-])cc(/C=N/NC(=O)COc2c(C)ccc(C)c2C)c1O	18	22	-1	-1
O=C(/C=C/c1ccco1)Nc1nnc(Cc2ccc(F)cc2)s1	55*	4	0	0
O=C(COC(=O)Cn1nnc(-c2ccccc2)n1)Nc1ncc([N+](=O)[O-])s1	3	-4	0	0
CCOc1cc(N2CCOCC2)c(OCC)cc1NC(=O)CN1CCCC1	-3	83*	-1	0
COc1ccc(C(=O)Nc2ccccc2C(=O)Nc2nc3ccccc3n2C)cc1	94*	-5	0	-2
COc1ccccc1-n1c(CNC(=O)COc2ccccc2)nnc1SCC(=O)N1N=C(c2cccs2)CC1c1ccc(C)cc1 (centres undefined)	41*	0	0	0

Bioassay records as filed in PubChem.
